Data on 114 compounds can be found in PubChem BioAssay AID488969 (Vanderbilt High Throughput Screening Facility, 2010).

The full ranking holds about 110,000 compounds; the median of “z-score” is about -0.1, and the highest 2% start at about 2. For the sample, the highest values were picked, then their nearest neighbours and some compounds at random. Activity calls are given as the source filed them.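 How the source made its calls: active means z-score in the third read window above 3 or below -3; inactive means the rest.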

In the assay the target is Metabotropic glutamate receptor 8 (Rattus norvegicus) (UniProt P70579). The assay is described as follows: rat mGluR8 modulators via GIRK flux, primary screen, cell-based, thallium flux, HTS (AID 488969). The conditions noted are these: HEK293 rat mGluR8, GIRK (G protein-gated inwardly rectifying potassium channel) thallium flux, FluoZin2; at 10 µM; stronger effect = higher value; submaximal glutamate (EC20) added with thallium.
Sequence of Metabotropic glutamate receptor 8 (Rattus norvegicus) (P70579 whole entry, looked up): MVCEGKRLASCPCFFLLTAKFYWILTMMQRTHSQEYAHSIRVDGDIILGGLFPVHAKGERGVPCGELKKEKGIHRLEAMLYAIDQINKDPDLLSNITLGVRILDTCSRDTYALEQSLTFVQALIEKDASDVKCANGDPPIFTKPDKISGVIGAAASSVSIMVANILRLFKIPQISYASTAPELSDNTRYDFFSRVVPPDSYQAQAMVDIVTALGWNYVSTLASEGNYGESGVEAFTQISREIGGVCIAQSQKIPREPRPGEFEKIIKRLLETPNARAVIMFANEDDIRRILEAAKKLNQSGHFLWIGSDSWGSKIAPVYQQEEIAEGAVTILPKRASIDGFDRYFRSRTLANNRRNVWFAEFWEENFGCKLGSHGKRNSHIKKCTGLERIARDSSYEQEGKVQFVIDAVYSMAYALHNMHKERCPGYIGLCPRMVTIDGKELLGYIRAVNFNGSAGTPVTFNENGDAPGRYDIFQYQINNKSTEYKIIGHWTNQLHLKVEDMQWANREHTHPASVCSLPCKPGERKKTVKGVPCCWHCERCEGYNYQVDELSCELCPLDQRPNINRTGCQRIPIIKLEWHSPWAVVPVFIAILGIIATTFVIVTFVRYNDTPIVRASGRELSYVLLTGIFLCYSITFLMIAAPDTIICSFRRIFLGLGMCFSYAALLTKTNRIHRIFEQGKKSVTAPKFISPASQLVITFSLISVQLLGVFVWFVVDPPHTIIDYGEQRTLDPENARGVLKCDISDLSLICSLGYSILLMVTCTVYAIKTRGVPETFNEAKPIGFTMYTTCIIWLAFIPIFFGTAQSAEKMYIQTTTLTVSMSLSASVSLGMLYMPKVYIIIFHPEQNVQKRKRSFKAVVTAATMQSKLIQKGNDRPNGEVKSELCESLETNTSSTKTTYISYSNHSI
Consider `CC(C)OCCCn1c(=S)[nH]c2cc3c(cc2c1=O)OCO3`, for which the z-score was 6.19 (active).
In the case of `Cc1ccc(C(=O)N/C(=C\c2ccc(-c3ccc(Br)cc3)o2)C(=O)NC2CCS(=O)(=O)C2)cc1` (centres undefined) it was -0.13.
For `O=S(=O)(NCc1ccccc1)c1ccc(Cl)c(S(=O)(=O)NCc2ccccc2)c1`, the z-score turned out to be 0.165.
`COc1ccc(NC(=O)/C=C/C(=O)O)cc1Cl` returned a z-score of 0.0641.
For `N#CC(c1cccc(Cl)c1)c1ccc2c(C(F)(F)F)cc(C(F)(F)F)nc2n1` (centres undefined) the value was 10.5 (active); for `Cc1cc(S(=O)(=O)N2CCN(c3ccc(F)cc3)CC2)c(C)s1`, -0.128.
For `COc1cccc(NC(=O)C(Sc2nnc3ccccn23)c2ccccc2)c1` (centres undefined) the value was -0.184.
With `COc1ccc(S(=O)(=O)N2CCCCC2)cc1NC(=O)c1ccc2ccccc2n1`, the z-score amounted to -0.376.
In the case of `Cc1ccc2oc(=O)c(/C=C(\O)c3sc(C)nc3C)nc2c1` it was -0.168.
Consider `Cc1sc(NC(=O)c2ccco2)c(CN2CCN(c3ccccc3)CC2)c1C`, for which the z-score was -0.213.
`Cc1nc2ccccc2c(=O)n1/N=C/c1ccc(O)cc1` displayed a z-score of 0.481.
For `COc1ccc2occ(C(C)=O)c2c1` the value was -1.2; for `CCc1ccc(C2C(C#N)=C(N)C(C#N)(C#N)C3=CCC(C(C)(C)C)CC32)cc1` (centres undefined), -0.0406; for `Cc1ccc(NC(=O)COC(=O)C2CC3C=CC2C3)cc1S(=O)(=O)N1CCCCC1` (centres undefined), 2.02.
The compound `CCOC(=O)c1ccc(NC(=O)c2ccccc2)cc1` came in with a z-score of -0.0754.
Take `Cc1ccc(Nc2nc3ccccc3s2)cc1`: the z-score came to 0.0689.
Compound `CC(=O)N(/N=C1\Sc2ccccc2C1=O)c1ccc(C)cc1C` yielded a z-score of -0.638.
Regarding `Cc1ccc(/C(O)=C2/C(=O)C(=O)N(CCN3CCOCC3)C2c2cccs2)cc1` (centres undefined), the z-score was -0.157.
For `Cn1c(NC(=O)Cc2cccs2)cc(=O)n(C)c1=O` the value was 0.422; for `COc1ccc(NC(=S)N/N=C2/CCCc3c(C)cc(C)cc32)cc1`, 0.0188; for `Cc1ccc(-c2csc(NC(=S)NC(=O)c3cccs3)n2)cc1`, -0.267.
The compound `Cc1ccc(S(=O)(=O)NCCc2ccncc2)cc1` came in with a z-score of -0.472.
For `CCN(CC)C(=O)C(Sc1ccccc1)c1ccccc1` (centres undefined) the value was 0.926; for `Cc1ccc(-n2nc(-c3cccnc3)cc2C(=O)N2CCOCC2)c(C)c1`, 0.372; for `N#Cc1c(-c2ccc(C(F)(F)F)cc2)cc(-c2ccccc2)[nH]c1=S`, 1.24.
In the case of `O=C(NCC1CCN(c2ccc(S(=O)(=O)N3CCOCC3)cc2)CC1)c1cccc(Cl)c1` it was 0.0384; in that of `CC(Oc1ccc2ccccc2c1)C(=O)NNC(=S)NC(=O)c1ccco1` (centres undefined), 4.46 (active); in that of `CCOC(=O)c1c(NC(=O)CNCCOC)sc2c1CCCC2`, -1.06.
As to `CCOC(=O)c1c(-c2ccc(C)o2)csc1NC(=S)NC(=O)N(C)C`, the z-score was 13.6 (active).
With `CN(C)c1ccc(/C=N\NC(=S)SCN2C(=O)C3CCC(C)(C2=O)C3(C)C)cc1` (centres undefined), the z-score amounted to 1.74.
In the case of `CCOC(=O)Cc1csc(NC(=S)NC(=O)c2ccc(Cl)cc2)n1` it was 2.1; in that of `CCN1CCCC1CNC(=O)C(=O)Nc1ccc(OC)cc1` (centres undefined), 0.521.
Regarding `O=C(Nc1cccc(F)c1)c1ccccc1-c1ccccc1`, the z-score is -0.369.
In the case of `Cc1nc2ccc(NC(=O)c3ccc(S(=O)(=O)N4CCOCC4)cc3)cc2s1` it was -0.182.
Compound `CC(C)(C)C(=O)NC(=S)N1CCCC1` returned a z-score of -0.128.
Regarding `CCN(CC)C(=O)CSc1nc2ncccc2[nH]1`, the z-score is 1.1.
With `COc1cc(NC(=O)c2ccc(COc3ccccc3Br)o2)cc(OC)c1OC`, the z-score was -0.932.
Regarding `COc1ccc(S(=O)(=O)N(CCN2CCOCC2)Cc2cc(OC)ccc2OC)cc1`, the z-score came to -0.389.
`O=C1c2oc3ccccc3c(=O)c2C(c2cccc(O)c2)N1c1ccccn1` (centres undefined) gave a z-score of -0.576.
Compound `O=C(Cn1cc(C(F)(F)F)cc(Cl)c1=O)NCCc1ccccc1` gave a z-score of -0.155.
Compound `COc1ccc(CCNC(=O)COC(=O)c2ccc(Br)o2)cc1OC` registered a z-score of 0.125.
In the case of `O=S(=O)(Nc1ccccc1N1CCCCC1)c1ccc(Cl)s1` it was 3.45 (active).
As to `O=C1CCCC2=C1C(c1ccncc1)c1c(nc(SCc3ccccc3)[nH]c1=O)N2` (centres undefined), the z-score stood at -1.55.
For `CC(=C/c1ccccc1)/C=N/n1c(-c2ccco2)n[nH]c1=S` the value was 2.16.
Consider `CNC(=S)N/N=C/c1ccc(C(C)C)cc1`, for which the z-score is 3.01 (active).
In turn, `CN1CCN(C(=S)NC(=O)/C=C/c2ccccc2)CC1` displayed a z-score of 0.401.
`Cc1nc(C)c(C(=O)N/N=C/c2cn(C)c3ccccc23)s1` registered a z-score of 0.0943.
As to `Cc1occc1-c1nnc(SCc2cc(=O)n3cc(Br)ccc3n2)n1C`, the z-score was 0.0968.
Turning to `O=c1n(Cc2ccc(Cl)cc2)c2sc3c(c2c2ncnn12)CCCC3`, the z-score was -0.595.
`Cc1[nH]n(-c2ccccc2)c(=O)c1/C=N/c1ccccn1`: the z-score turned out to be 2.61.
Regarding `COc1ccc(N/C(C)=C2/C(=O)C(=O)N(CCO)C2c2ccc([N+](=O)[O-])cc2)cc1` (centres undefined), the z-score is -0.701.
`Cc1ccc(C)c(S(=O)(=O)N2C(=S)NC(=O)C2C(C)C)c1` (centres undefined): the z-score was 0.0469.
In the case of `CCCCCCCCCc1nc(N)n[nH]1` it was -0.191.
In the case of `CCOC(=O)c1c(-c2ccc(C)o2)csc1NC(=O)CSc1nnc(C)s1` it was -1.11.
As for `CCOC(=O)C1=NN(C(=O)c2ccccc2)C(O)(c2ccc(C)cc2)C1` (centres undefined), the z-score was 10.5 (active).
In the case of `CCc1ccc(NS(=O)(=O)c2cc(OC)ccc2OC)cc1` it was -0.868; in that of `C=CCn1c(-c2ccc(S(=O)(=O)N3CCOCC3)cc2)csc1=Nc1ccccc1`, 0.017.
`O=C(NNc1c2ccccc2nc2ccccc12)c1ccc(O)cc1`: the z-score was 2.21.
`CNC(=O)CN1C(=O)c2cccc3cccc1c23` had a z-score of 0.394.
For `COc1ccc(/C(C)=N/NC(=S)NCc2ccco2)cc1` the value was 4.34 (active); for `Nc1nc(SCC(=O)NC2CCCC2)[nH]c(=O)c1-c1ccccc1`, -0.603; for `N#Cc1c(N2CCN(C(=O)c3ccccc3)CC2)nc(-c2ccccc2)c2c1CCCC2`, 2.92.
For `Cc1nc2ccccc2c(=O)n1/N=C/c1ccccc1` the value was -0.0985.
For `O=C(c1nc2ccccc2s1)N1CCSCC1`, the z-score is 0.0723.
With `CCCCC1CC(CSC(=N)N)OC1=O` (centres undefined), the z-score amounted to 0.732.
With `CCOc1ccc(C(=O)Nc2cc(=O)n(C)c(=O)n2C)cc1`, the z-score was -0.395.
Compound `O=C(NC1CCCCC1)C(c1ccccc1)N(Cc1ccc2c(c1)OCO2)C(=O)c1cnsn1` (centres undefined) had a z-score of 2.16.
Consider `O=c1c2ccccc2nc(CSc2ncnc3nc[nH]c23)n1-c1cccc(C(F)(F)F)c1`, for which the z-score worked out at -0.256.
As for `Cn1c(CCN2CCN(c3ccc(F)cc3)CC2)nc2cc(NC(=O)c3ccco3)ccc21`, the z-score turned out to be -2.09.
`Cc1ccc(NC(=O)COC(=O)c2ccccc2Nc2ccccc2)cc1` displayed a z-score of -0.179.
Take `CCCN1C2=C(C(=O)CCC2)C(c2ccc(F)cc2)C2=C1c1ccccc1C2=O` (centres undefined): the z-score was -0.266.
In turn, `CCc1ccc(N=c2c([N+](=O)[O-])nn(-c3ccccc3)n2O)cc1` returned a z-score of -0.133.
For `COc1ccc(-c2nnc(NC(=O)c3ccc(S(=O)(=O)N4CCc5ccccc5C4)cc3)o2)cc1`, the z-score was 9.68 (active).
For the compound `O=C(NCCCCNC(=O)c1ccc(Cl)s1)c1ccc(Cl)s1`, the z-score was -0.423.
`O=[N+]([O-])c1ccc(Cl)c(/C=N/N2CCN(c3ccccc3)CC2)c1` showed a z-score of -0.188.
`CCOC(=O)c1cc(C(C)=O)c(=O)n(C)c1N` returned a z-score of -0.198.
As for `CC(=O)Nc1nc(=S)ss1`, the z-score was 0.468.
Regarding `O=C(COc1ccccc1)NC(=S)Nc1cccc([N+](=O)[O-])c1`, the z-score was 11.8 (active).
For `Cc1cccc(-n2ncc3c(NCCCO)ncnc32)c1` the value was 0.607.
The compound `O=C(CN1C(=O)c2cccc3cccc1c23)Nc1ccc(S(=O)(=O)N2CCOCC2)cc1` gave a z-score of -0.376.
Regarding `COc1ccc(C2c3ccc4ccccc4c3Oc3ncn(CCN4CCOCC4)c(=N)c32)cc1` (centres undefined), the z-score is 4.1 (active).
For `CCc1ccc(OCC(=O)NNC(=O)CSc2ncnc3sc(C)c(C)c23)cc1` the value was 0.487; for `CC(=O)Nc1ccc(S(=O)(=O)NCCC(=O)Nc2ccc(C)c(Cl)c2)cc1`, -0.0921.
For `Cc1cc(C)n(CC(O)CN(c2ccccc2)S(=O)(=O)c2ccccc2)n1` (centres undefined) the value was -0.261; for `CCN(CC)S(=O)(=O)c1ccc(NC(=O)COC(=O)c2ccc(-n3nc(C)cc3C)cc2)cc1`, 0.0126; for `O=C1NC(=Nc2ccccc2)S/C1=C\C=C\c1ccco1`, 0.075.
In turn, `CC1CC(C)CN(CCOCCSc2ccccc2)C1` (centres undefined) yielded a z-score of 0.729.
On to `CC(C)c1nc(N2CCOCC2)c(C#N)c2c1CCCC2`, for which the z-score was 6.82 (active).
As for `CCOC(=O)c1c(C)n(C)c2ccc(O)c(CN(C)C)c12`, the z-score worked out at 2.
In the case of `COc1ccc(CN(C(=O)CO/N=C/c2ccccc2)c2ccccc2C(=O)O)cc1` it was -0.413; in that of `CCOc1ccc(NC(=O)Nc2ccc3nccnc3c2)cc1`, -0.163; in that of `O=C(Nc1nccs1)C1CCCN1S(=O)(=O)c1ccc(Cl)cc1` (centres undefined), 0.437.
On to `CCOC(=O)c1cc(-c2ccc(C#N)cc2)nc2c1c(C)nn2CCC#N`, for which the z-score was -0.234.
With `O=C(CCCCCNS(=O)(=O)c1ccc(Br)cc1)NCCN1CCOCC1`, the z-score was determined as 0.263.
For `COc1ccc(OC)c(/C=N/NC(=O)CC2C(=O)NN=C2C)c1` (centres undefined) the value was -0.12; for `CC(C)OC(=O)c1ccc(N2C(=O)C3CC=CCC3C2=O)cc1` (centres undefined), 0.0622; for `CC(C)n1c(O)c(N=NC(=O)c2ccccc2NS(=O)(=O)c2cccs2)c2ccccc21`, -0.411.
As to `C=CCNC(=S)NC1CC(C)(C)NC(C)(C)C1`, the z-score came to 0.609.
Compound `O=C(COc1ccc(C(=S)N2CCOCC2)cc1)N1CCCC1` gave a z-score of -0.301.
Turning to `CC(C)(C)NC(=O)CN(C(=O)Cn1nnc(-c2ccc(Cl)cc2)n1)C1CCN(Cc2ccccc2)CC1`, the z-score was found to be -0.128.
In the case of `CCOc1ccc2nc(N3C(=O)/C(=C/c4ccccc4)NC3=S)sc2c1` it was 3.66 (active); in that of `Cc1cccc(NC(=S)c2nc3ccccc3s2)c1`, 0.84.
For `COC(=O)Nc1nnc(Cc2ccc(OC)cc2)s1` the value was -0.342; for `COc1ccc(-c2cc(-n3c(C(F)(F)F)nc4ccccc43)n(CCC#N)n2)cc1`, -0.215; for `COc1cc(CCN2C(=O)c3cccc4cccc(c34)C2=O)c(S(=O)(=O)NCCCO)cc1OC`, 0.452.
As to `Cc1ccc(OCC(O)Cn2c3ccccc3c3ccccc32)cc1` (centres undefined), the z-score was -0.222.
For `CCn1ncc(Cl)c1C(=O)Nc1cc(Cl)ccc1Cl` the value was 0.0474; for `CNS(=O)(=O)c1cccc(C(=O)OC2CCCCC2=O)c1` (centres undefined), 2.06; for `CN(CCO)c1ccc([N+](=O)[O-])cc1C(=O)O`, 0.404.
Turning to `c1nc(N2CCOCC2)c2c3c(sc2n1)CCCC3`, the z-score worked out at -0.441.
As to `Cc1[nH]c(=O)[nH]c(=O)c1NC(=O)c1sc2nc3c(C)cccc3cc2c1N`, the z-score came to -0.256.
Compound `COc1cc(C)ccc1OCCCON1C(=O)CCC1=O` gave a z-score of 0.122.
In the case of `CCCCNC(=S)N/N=C1\CCCCc2ccccc21` it was 2.17; in that of `COc1cc(C(=S)N2CCC(C(N)=O)CC2)ccc1O`, -0.479.
